# Measurements taken from PubChem BioAssay AID1159580 (chemical genetic matrix, 2015).
# Where “and” joins values, the source holds several entries; their conditions need not be identical. Identical values can stand only once. The campaign covered roughly 5,500 compounds. About 2,000 (36%) were called active. Another 18% or so got no clear call; they are omitted. Some of the results follow. A number with no mark means an inactive call. No stated cut-off is given here; in the data, active means normalized growth mostly below about 0.91 (no sharp cut-off); inconclusive means no clear call, values can overlap the other calls; inactive means mostly above about 0.92.
# Test: chemical genetic growth profiling, strain panel (AID 1159580);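 further: tested at 20 µM; growth read once vehicle control cultures reached saturation at 30 °C; 1 = growth at the plate median or of vehicle wells; lower values mean less growth of the strain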
# Settings: S. cerevisiae deletion strains, growth OD
structure (smiles),measurement,setting,value
CCN(CCCc1ccccc1)CCCc1ccccc1,normalized growth,"locus YAL021C, strain ccr4, active compounds read low",0.915
same,normalized growth,"locus YAL026C, strain drs2, active compounds read low",0.862 (active)
same,normalized growth,"locus YAL030W, strain snc1, active compounds read low",0.991
same,normalized growth,"locus YBL061C, strain skt5, active compounds read low",0.981
same,normalized growth,"locus YBR009C, strain hhf1, active compounds read low",1.01
same,normalized growth,"locus YBR021W, strain FUR4, active compounds read low",0.977
same,normalized growth,"locus YBR023C, strain chs3, active compounds read low",0.96
same,normalized growth,"locus YBR171W, strain sec66, active compounds read low",0.97
same,normalized growth,"locus YBR229C, strain ROT2, active compounds read low",1
same,normalized growth,"locus YBR231C, strain swc5, active compounds read low",0.987
same,normalized growth,"locus YBR279W, strain paf1, active compounds read low",0.983
same,normalized growth,"locus YCL011C, strain gbp2, active compounds read low",0.966
same,normalized growth,"locus YCL016C, strain dcc1, active compounds read low",0.939
same,normalized growth,"locus YCL029C, strain bik1, active compounds read low",1.02
same,normalized growth,"locus YCL061C, strain MRC1, active compounds read low",0.965
same,normalized growth,"locus YCL069W, strain vba3, active compounds read low",0.985
same,normalized growth,"locus YCR088W, strain abp1, active compounds read low",0.99
same,normalized growth,"locus YDL005C, strain med2, active compounds read low",0.99
same,normalized growth,"locus YDL035C, strain GPR1, active compounds read low",0.976
same,normalized growth,"locus YDL040C, strain nat1, active compounds read low",0.984
same,normalized growth,"locus YDL074C, strain BRE1, active compounds read low",1.01
same,normalized growth,"locus YDL101C, strain DUN1, active compounds read low",1.02
same,normalized growth,"locus YDL134C, strain PPH21, active compounds read low",0.976
same,normalized growth,"locus YDL185W, strain tfp1, active compounds read low",1.03
same,normalized growth,"locus YDL192W, strain arf1, active compounds read low",1.02
same,normalized growth,"locus YDR001C, strain nth1, active compounds read low",0.985
same,normalized growth,"locus YDR069C, strain doa4, active compounds read low",0.974
same,normalized growth,"locus YDR101C, strain arx1, active compounds read low",1.03
same,normalized growth,"locus YDR137W, strain rgp1, active compounds read low",0.735 (active)
same,normalized growth,"locus YDR150W, strain NUM1, active compounds read low",1
same,normalized growth,"locus YDR159W, strain sac3, active compounds read low",1.01
same,normalized growth,"locus YDR162C, strain NBP2, active compounds read low",1.01
same,normalized growth,"locus YDR195W, strain ref2",1.02
same,normalized growth,"locus YDR297W, strain sur2, active compounds read low",0.99
same,normalized growth,"locus YDR318W, strain mcm21, active compounds read low",1.01
same,normalized growth,"locus YDR334W, strain swr1, active compounds read low",0.983
same,normalized growth,"locus YDR335W, strain msn5, active compounds read low",0.983
same,normalized growth,"locus YDR388W, active compounds read low",1.02
same,normalized growth,"locus YDR392W, strain spt3, active compounds read low",0.951
same,normalized growth,"locus YDR502C, strain sam2, active compounds read low",1.02
same,normalized growth,"locus YEL003W, strain gim4, active compounds read low",0.99
same,normalized growth,"locus YEL037C, strain rad23, active compounds read low",0.984
same,normalized growth,"locus YEL061C, strain CIN8 (second series), active compounds read low",0.988
same,normalized growth,"locus YEL061C, strain CIN8, active compounds read low",1
same,normalized growth,"locus YER015W, strain faa2, active compounds read low",0.977
same,normalized growth,"locus YER016W, strain bim1, active compounds read low",1
same,normalized growth,"locus YER110C, active compounds read low",1.04
same,normalized growth,"locus YER111C, strain swi4, active compounds read low",0.962
same,normalized growth,"locus YER155C, strain BEM2 (second series), active compounds read low",0.99
same,normalized growth,"locus YER155C, strain BEM2, active compounds read low",0.999
same,normalized growth,"locus YER167W, strain BCK2, active compounds read low",0.975
same,normalized growth,"locus YFR010W, strain ubp6, active compounds read low",0.98
same,normalized growth,"locus YGL078C, strain dbp3, active compounds read low",1.02
same,normalized growth,"locus YGL086W, strain mad1, active compounds read low",1.01
same,normalized growth,"locus YGL167C, strain pmr1, active compounds read low",0.983
same,normalized growth,"locus YGL173C, strain kem1, active compounds read low",0.979
same,normalized growth,"locus YGL227W, strain vid30, active compounds read low",0.994
same,normalized growth,"locus YGL240W, strain doc1, active compounds read low",0.971
same,normalized growth,"locus YGL248W, strain PDE1, active compounds read low",0.997
same,normalized growth,"locus YGL253W, strain hxk2, active compounds read low",0.978
same,normalized growth,"locus YGR078C, strain PAC10, active compounds read low",1
same,normalized growth,"locus YGR135W, strain pre9, active compounds read low",1.01
same,normalized growth,"locus YGR252W, strain gcn5, active compounds read low",0.945
same,normalized growth,"locus YHR013C, strain ard1, active compounds read low",0.927
same,normalized growth,"locus YHR027C, strain rpn1, active compounds read low",0.978
same,normalized growth,"locus YHR030C, strain SLT2, active compounds read low",1 and 1.01
same,normalized growth,"locus YHR079C, strain IRE1 (second series), active compounds read low",1.03
same,normalized growth,"locus YHR079C, strain IRE1, active compounds read low",1.03
same,normalized growth,"locus YHR094C, strain hxt1, active compounds read low",1.03
same,normalized growth,"locus YHR129C, strain ARP1, active compounds read low",1
same,normalized growth,"locus YHR142W, strain chs7, active compounds read low",0.93
same,normalized growth,"locus YHR200W, strain rpn10, active compounds read low",1.02
same,normalized growth,"locus YIL066C, strain RNR3, active compounds read low",0.965
same,normalized growth,"locus YIL073C, strain SPO22, active compounds read low",0.999
same,normalized growth,"locus YIL125W, strain kgd1, active compounds read low",1.03
same,normalized growth,"locus YIR030C, strain dcg1, active compounds read low",1.03
same,normalized growth,"locus YJL092W, strain hpr5, active compounds read low",0.976
same,normalized growth,"locus YJL095W, strain BCK1 (second series), active compounds read low",0.981
same,normalized growth,"locus YJL095W, strain BCK1, active compounds read low",1.02
same,normalized growth,"locus YJL115W, strain asf1, active compounds read low",0.98
same,normalized growth,"locus YJL129C, strain trk1, active compounds read low",0.956
same,normalized growth,"locus YJL134W, strain LCB3, active compounds read low",1
same,normalized growth,"locus YJL154C, strain vps35, active compounds read low",0.977
same,normalized growth,"locus YJL164C, strain tpk1, active compounds read low",0.97
same,normalized growth,"locus YJL166W, strain qcr8, active compounds read low",0.93
same,normalized growth,"locus YJL168C, strain set2, active compounds read low",1.02
same,normalized growth,"locus YJL187C, strain SWE1 (second series), active compounds read low",1.02
same,normalized growth,"locus YJL187C, strain SWE1, active compounds read low",0.991
same,normalized growth,"locus YJR043C, strain POL32, active compounds read low",0.949
same,normalized growth,"locus YJR066W, strain TOR1, active compounds read low",0.985
same,normalized growth,"locus YKL009W, strain mrt4, active compounds read low",1.01
same,normalized growth,"locus YKL068W, active compounds read low",1.01
same,normalized growth,"locus YKL085W, strain MDH1 (second series), active compounds read low",1
same,normalized growth,"locus YKL085W, strain MDH1, active compounds read low",1
same,normalized growth,"locus YKL160W, strain elf1, active compounds read low",0.935
same,normalized growth,"locus YKR001C, strain vps1, active compounds read low",1.02
same,normalized growth,"locus YKR026C, strain gcn3, active compounds read low",0.983
same,normalized growth,"locus YKR091W, strain srl3, active compounds read low",0.99
same,normalized growth,"locus YLL001W, strain dnm1, active compounds read low",0.914
same,normalized growth,"locus YLL026W, active compounds read low",0.997
same,normalized growth,"locus YLL041C, strain sdh2, active compounds read low",0.989
same,normalized growth,"locus YLR027C, strain aat2, active compounds read low",0.982
same,normalized growth,"locus YLR039C, strain RIC1, active compounds read low",1.04
same,normalized growth,"locus YLR058C, strain SHM2, active compounds read low",1.02
same,normalized growth,"locus YLR102C, strain apc9, active compounds read low",1.02
same,normalized growth,"locus YLR113W, strain HOG1, active compounds read low",1.01
same,normalized growth,"locus YLR221C, strain rsa3, active compounds read low",0.961
same,normalized growth,"locus YLR258W, strain gsy2, active compounds read low",0.973
same,normalized growth,"locus YLR262C, strain YPT6 (second series), active compounds read low",0.701 (active)
same,normalized growth,"locus YLR262C, strain YPT6, active compounds read low",1.06
same,normalized growth,"locus YLR268W, strain sec22, active compounds read low",1.03
same,normalized growth,"locus YLR320W, strain mms22, active compounds read low",0.894
same,normalized growth,"locus YLR330W, strain CHS5, active compounds read low",0.994
same,normalized growth,"locus YLR342W, strain FKS1 (second series), active compounds read low",0.963
same,normalized growth,"locus YLR342W, strain FKS1, active compounds read low",0.981
same,normalized growth,"locus YLR357W, strain rsc2, active compounds read low",0.953
same,normalized growth,"locus YLR370C, strain arc18, active compounds read low",0.963
same,normalized growth,"locus YLR371W, strain rom2, active compounds read low",1.02
same,normalized growth,"locus YLR384C, strain iki3, active compounds read low",0.983
same,normalized growth,"locus YLR418C, strain cdc73, active compounds read low",0.988
same,normalized growth,"locus YML016C, strain PPZ1, active compounds read low",1.01
same,normalized growth,"locus YML032C, strain rad52, active compounds read low",1.01
same,normalized growth,"locus YML120C, strain ndi1, active compounds read low",0.943
same,normalized growth,"locus YML124C, strain tub3, active compounds read low",1.02
same,normalized growth,"locus YMR058W, strain fet3, active compounds read low",0.97
same,normalized growth,"locus YMR078C, strain ctf18, active compounds read low",1.03
same,normalized growth,"locus YMR125W, strain sto1, active compounds read low",0.96
same,normalized growth,"locus YMR129W, active compounds read low",0.984
same,normalized growth,"locus YMR205C, strain PFK2, active compounds read low",0.952
same,normalized growth,"locus YMR223W, strain ubp8, active compounds read low",1.02
same,normalized growth,"locus YMR231W, strain pep5, active compounds read low",0.99
same,normalized growth,"locus YMR307W, strain GAS1, active compounds read low",1.06
same,normalized growth,"locus YNL067W, strain RPL9B, active compounds read low",1.02
same,normalized growth,"locus YNL071W, strain lat1, active compounds read low",0.973
same,normalized growth,"locus YNL153C, strain GIM3, active compounds read low",1
same,normalized growth,"locus YNL183C, strain NPR1, active compounds read low",0.957
same,normalized growth,"locus YNL209W, strain ssb2, active compounds read low",0.975
same,normalized growth,"locus YNL233W, strain BNI4, active compounds read low",1.03
same,normalized growth,"locus YNL248C, strain rpa49, active compounds read low",0.951
same,normalized growth,"locus YNL250W, strain rad50, active compounds read low",1.02
same,normalized growth,"locus YNL271C, strain bni1, active compounds read low",1.04
same,normalized growth,"locus YNL298W, strain CLA4, active compounds read low",1.03
same,normalized growth,"locus YNL307C, strain MCK1, active compounds read low",1.04
same,normalized growth,"locus YNL322C, strain KRE1 (second series), active compounds read low",0.992
same,normalized growth,"locus YNR049C, strain mso1, active compounds read low",0.977
same,normalized growth,"locus YNR052C, strain pop2, active compounds read low",1.03
same,normalized growth,"locus YOL006C, strain TOP1, active compounds read low",0.909
same,normalized growth,"locus YOL012C, strain htz1",0.929
same,normalized growth,"locus YOL147C, strain pex11, active compounds read low",1.03
same,normalized growth,"locus YOR001W, strain rrp6, active compounds read low",0.982
same,normalized growth,"locus YOR061W, strain CKA2, active compounds read low",1.01
same,normalized growth,"locus YOR069W, strain VPS5, active compounds read low",1.01
same,normalized growth,"locus YOR070C, strain gyp1, active compounds read low",0.979
same,normalized growth,"locus YOR080W, strain dia2, active compounds read low",0.984
same,normalized growth,"locus YOR083W, strain WHI5, active compounds read low",0.93
same,normalized growth,"locus YOR106W, strain vam3, active compounds read low",0.961
same,normalized growth,"locus YOR136W, strain idh2, active compounds read low",1.03
same,normalized growth,"locus YOR144C, strain elg1, active compounds read low",1.03
same,normalized growth,"locus YOR184W, strain ser1, active compounds read low",1.05
same,normalized growth,"locus YOR231W, strain MKK1, active compounds read low",1.01
same,normalized growth,"locus YOR265W, strain rbl2, active compounds read low",1
same,normalized growth,"locus YOR270C, strain vph1, active compounds read low",0.885
same,normalized growth,"locus YOR290C, strain snf2, active compounds read low",0.919
same,normalized growth,"locus YOR316C, strain cot1, active compounds read low",1.03
same,normalized growth,"locus YPL051W, strain arl3, active compounds read low",0.93
same,normalized growth,"locus YPL078C, strain atp4, active compounds read low",0.932
same,normalized growth,"locus YPL106C, strain sse1, active compounds read low",0.947
same,normalized growth,"locus YPL240C, strain hsp82, active compounds read low",0.996
same,normalized growth,"locus YPL241C, strain CIN2, active compounds read low",1
same,normalized growth,"locus YPL256C, strain CLN2, active compounds read low",1.01
same,normalized growth,"locus YPR119W, strain clb2, active compounds read low",1.03
same,normalized growth,"locus YPR141C, strain kar3, active compounds read low",1.04
same,normalized growth,"locus YPR163C, strain tif3, active compounds read low",1.05
same,normalized growth,"locus YPR167C, strain met16, active compounds read low",1.03
same,normalized growth,"strain wtn01, active compounds read low",1.04
